Test results: PubChem BioAssay (NCI)
The panel holds about 83,000 compounds, 20% with a hit somewhere; the sample as a whole holds those more often.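 Treatment: one concentration, 48 hours, 96-well format. Scoring: percent growth, with anything below 10 considered active.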 Values without a mark were called inactive. Calls of active or inactive are those of the source.

Tests used:
Experiment in all cases: NCI-60 one-dose screen, 48 h (100 = growth as untreated, 0 = no growth, -100 = all killed)
Conditions in all cases: 10 µM unless noted
NCI-H23 lung = tested on: NCI-H23 lung
NCI-H226 lung = tested on: NCI-H226 lung
NCI-H322M lung = tested on: NCI-H322M lung
HOP-62 NSCLC = tested on: HOP-62 NSCLC
NCI-H460 lung = tested on: NCI-H460 lung
HOP-92 NSCLC = tested on: HOP-92 NSCLC
NCI-H522 lung = tested on: NCI-H522 lung
A549/ATCC NSCLC = tested on: A549/ATCC NSCLC
786-0 renal = tested on: 786-0 renal
COLO 205 colon = tested on: COLO 205 colon
DU-145 prostate = tested on: DU-145 prostate
K-562 leukemia = tested on: K-562 leukemia
MALME-3M melanoma = tested on: MALME-3M melanoma
MDA-MB-231 breast = tested on: MDA-MB-231 breast
RXF 393 renal = tested on: RXF 393 renal
SF-268 CNS = tested on: SF-268 CNS
SF-295 CNS = tested on: SF-295 CNS
SF-539 CNS = tested on: SF-539 CNS
UACC-257 melanoma = tested on: UACC-257 melanoma
M14 melanoma = tested on: M14 melanoma

Row | SMILES | growth (NCI-H23 lung) | growth (NCI-H226 lung) | growth (NCI-H322M lung) | growth (HOP-62 NSCLC) | growth (NCI-H460 lung) | growth (HOP-92 NSCLC) | growth (NCI-H522 lung) | growth (A549/ATCC NSCLC) | growth (786-0 renal) | growth (COLO 205 colon) | growth (DU-145 prostate) | growth (K-562 leukemia) | growth (MALME-3M melanoma) | growth (MDA-MB-231 breast) | growth (RXF 393 renal) | growth (SF-268 CNS) | growth (SF-295 CNS) | growth (SF-539 CNS) | growth (UACC-257 melanoma) | growth (M14 melanoma)
1 | CNC(=O)c1cc(Oc2ccc(NC(=O)c3nc(S(C)(=O)=O)sc3-c3ccc(F)cc3)cc2)ccn1 | 94.8% | 101% | 28.2% | 94.9% | 84.7% | 138% | 53.4% | 94.8% | 98.3% | 69.1% | -57.5% (active) | 86.8% | 94.5% | 119% | 104% | 98.8% | 95.3% | 97.4% | 65.7% | 87.8%
2 | CCOC(=O)C(=CNc1ccccc1Cl)C(=O)OCC | 103% | 122% | 110% | 94.5% | 103% | 97.2% | 72% | 85.6% | 87.7% | 129% | 107% | 54.3% | 140% | 104% | 100% | 94.3% | 89.9% | 102% | 103% | 113%
3 | O=C(Nc1ccc(Oc2ccc(NC(=O)Nc3ccccc3Cl)cc2)cc1)Nc1ccccc1Cl | 41.8% | 61.9% | 75.7% | 81% | 30.2% | 38% | -10.4% (active) | -3.15% (active) | 78.7% | 49% | 24.2% | 33.6% | 66.7% | 72.3% | -15.8% (active) | 40.3% | 71.2% | 62.8% | 60.5% | 65%
4 | COc1ccc(-c2nc(-c3ccccc3OCc3ccccc3OC)nc(C)c2C(C)=O)cc1 | 74.8% | 81.5% | 94.7% | 91.5% | 80.6% | 71.2% | 78.3% | 79.7% | 91.3% | 86.7% | 92.8% | 81.6% | 92.5% | 64.3% | 92.6% | 94.7% | 91.8% | 101% | 96% | 84.2%
5 | CCN(CC)CCCC(C)Nc1cnc(C(=O)Nc2cccc3ccc(OC)nc23)cn1 (stereo not given) | 96.1% | 61.4% | 75.5% | 94.2% | 1.05% (active) | 49.5% | 5.07% (active) | 81.2% | 73.4% | 71.4% | 78.8% | -57.1% (active) | -69.8% (active) | 71.8% | 46% | 63% | 101% | 0.457% (active) | -39% (active) | -75.6% (active)
6 | Cc1cc(C)cc(NC(=O)Cn2nncc2CN2C(=O)CSC2=O)c1 | 97.5% | 104% | 109% | 102% | 107% | 124% | 94.5% | 102% | 108% | 108% | 109% | 101% | 100% | 97.5% | 113% | 101% | 103% | 94.7% | 97.3% | 106%
7 | COc1ccccc1NC(=O)OCC12COCN1COC2 | 100% | 99% | 107% | 104% | 104% | 105% | 100% | 92.9% | 103% | 108% | 112% | 104% | 103% | 102% | 108% | 106% | 103% | 103% | 89.9% | 104%
8 | O=C(OCc1ccc2c(Cl)cc(Cl)c(O)c2n1)c1cc2ccccc2[nH]1 | -54.4% (active) | -73.7% (active) | 8.26% (active) | -35.1% (active) | -75% (active) | -77.3% (active) | -73.8% (active) | -54.2% (active) | -78.6% (active) | -87.1% (active) | -94.5% (active) | -5.38% (active) | -77.7% (active) | -78.3% (active) | -94.9% (active) | -80.4% (active) | 64.3% | -91.1% (active) | -72.4% (active) | -69.7% (active)
